# Source: PubChem BioAssay AID488969 (Vanderbilt High Throughput Screening Facility, 2010)
# Whole data set: some 110,000 compounds, median “z-score” near -0.1, cut for the highest 2% near 2. Only a selection was taken, and the highest values are over-represented in it overall. Active and inactive are the calls of the source.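 How the source made its calls: active means z-score in the third read window above 3 or below -3; inactive means the rest.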 Residues, ends and D or L forms follow the SMILES beside them. *: point of attachment. OBn = c1ccc(CO*)cc1
# Target: Metabotropic glutamate receptor 8 (Rattus norvegicus) (UniProt P70579)
# Experiment: mGluR8 Gi/Go-coupled signaling modulation – cell-based, rat, thallium flux, HTS, primary screen (AID 488969)
# Details: HEK293 rat mGluR8, GIRK (G protein-gated inwardly rectifying potassium channel) thallium flux, FluoZin2; at 10 µM; stronger effect = higher value; submaximal glutamate (EC20) added with thallium
# Chain of Metabotropic glutamate receptor 8 (Rattus norvegicus) (P70579 whole entry, looked up): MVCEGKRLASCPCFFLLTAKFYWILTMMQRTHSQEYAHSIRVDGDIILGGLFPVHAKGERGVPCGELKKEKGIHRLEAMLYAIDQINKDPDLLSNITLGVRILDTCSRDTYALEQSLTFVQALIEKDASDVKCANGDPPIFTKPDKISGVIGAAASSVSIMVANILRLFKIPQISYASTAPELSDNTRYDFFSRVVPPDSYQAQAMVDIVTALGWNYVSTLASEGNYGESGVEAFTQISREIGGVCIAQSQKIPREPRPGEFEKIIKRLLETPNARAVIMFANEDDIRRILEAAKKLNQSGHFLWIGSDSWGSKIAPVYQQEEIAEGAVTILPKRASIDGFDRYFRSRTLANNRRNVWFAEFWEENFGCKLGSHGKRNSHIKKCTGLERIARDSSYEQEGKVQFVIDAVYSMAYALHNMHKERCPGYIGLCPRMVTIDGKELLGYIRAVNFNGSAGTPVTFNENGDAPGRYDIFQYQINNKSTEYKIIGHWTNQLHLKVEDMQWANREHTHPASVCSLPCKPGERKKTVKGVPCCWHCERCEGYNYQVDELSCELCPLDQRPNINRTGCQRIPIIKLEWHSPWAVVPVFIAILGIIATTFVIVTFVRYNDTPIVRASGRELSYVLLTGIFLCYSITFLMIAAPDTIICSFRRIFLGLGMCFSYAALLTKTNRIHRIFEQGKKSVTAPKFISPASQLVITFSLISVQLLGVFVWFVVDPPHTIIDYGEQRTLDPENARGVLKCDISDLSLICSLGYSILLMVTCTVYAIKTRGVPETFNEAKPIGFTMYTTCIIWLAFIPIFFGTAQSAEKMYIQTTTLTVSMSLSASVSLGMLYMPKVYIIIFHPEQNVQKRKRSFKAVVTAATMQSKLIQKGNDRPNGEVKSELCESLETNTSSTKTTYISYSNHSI
row,SMILES,z-score
1,CCSc1nnc(NC(=O)c2cc(C)nc3ccccc23)s1,0.31
2,CCN1C(=O)CC(N2CCC(Nc3ccc(OC)cc3)CC2)C1=O (configuration not stated),0.0918
3,O=C(CN1C(=O)NC2(CCCC2)C1=O)N1CCN(C(=O)c2ccco2)CC1,-1.15
4,C/C(=N/NC(=S)Nc1ccccc1)c1ccc2c(c1)OCO2,7.92 (active)
5,Cc1ccc(CN2C(=O)CCSc3ccc(Cl)cc32)cc1,-0.054
6,Cc1cc(C)c(S(=O)(=O)c2ccccc2C)c(Cl)n1,-0.119
7,Cn1c(=O)c2c(ncn2CC(=O)OCC(=O)Nc2ccccc2Cl)n(C)c1=O,-0.159
8,COc1cc(O)c(C(C)=O)cc1OC,0.68
9,O=C(O)Cn1ccnc1,-0.327
10,O=C(NN1C(=O)C2C3C=CC(C4CC34)C2C1=O)c1ccc(Cl)cc1Cl (configuration not stated),-0.0308
11,Cc1ccc2c(c1)C(c1ccc(F)cc1)N(C(=O)C1CC1)CC(=O)N2 (configuration not stated),2.06
12,C=C(C)C1CC=C(C)/C(=N/NC(=O)CNc2ccc(C)cc2C)C1 (configuration not stated),-0.284
13,COc1ccc(NC(=O)c2ccc3snnc3c2)cc1,-0.112
14,COc1cc(C2C(Oc3ccccc3C)C(=O)N2Cc2ccc(F)cc2)cc(OC)c1OC (configuration not stated),-0.106
15,Cc1ccc2c(Cl)cc(Cl)c(OCC(=O)Nc3cc(S(=O)(=O)N(C)C)ccc3C)c2n1,-0.0675
16,CCOC(=O)/C(C(N)=NC(C)C)=C(\O)c1ccccc1,0.0345
17,Cc1ccc(S(=O)(=O)N2CCN(c3ccc4nnc(-c5ccccc5)n4n3)CC2)cc1,-0.183
18,C=CCNC(=O)COc1ccc(Br)cc1Cl,0.0502
19,S=C1CCSc2ccc(Cl)cc2N1,9.14 (active)
20,CSc1ccccc1NC(=O)Nc1ccccc1,0.531
21,CC(c1ccccc1)n1c(SCC(=O)N2CC(=O)Nc3ccccc32)nc2ccccc2c1=O (configuration not stated),4.74 (active)
22,N#Cc1cc2c(nc1SCc1ccccc1)CCC2,0.359
23,O=C(CN1C(=O)/C(=C/c2ccccc2F)Oc2ccccc21)N1CCN(c2ccccn2)CC1,6.44 (active)

row,SMILES,z-score
1,O=S(=O)(NCc1ccccc1)c1ccc(Cl)cc1,2.77
2,O=C(CSc1ccc(Cl)cc1)N1CCN(c2ncc(C(F)(F)F)cc2Cl)CC1,-0.0561
3,Cc1ccccc1NC(=O)C(C#N)Cc1cccnc1 (configuration not stated),2.26
4,O=C(Oc1ccccc1)c1cc2ccccc2o1,2.68
5,CCC(C)C(N)C(=O)NC(CCC(=O)OCc1ccccc1)C(N)=O (configuration not stated) (H-Ile-Glu(OBn)-NH2; configuration not given here),0.0296
6,Cc1ccc(/C=C2/NC(=O)N(c3ccccc3)C2=O)o1,0.187
7,O=C(CN(Cc1ccc(F)cc1)C(=O)c1ccco1)NCc1ccc(F)cc1,-1.36
8,COc1cc(/C(C)=N/NC(=S)NC(C)C)cc(OC)c1OC,-0.0595
9,CCC1=NN(C(=O)Cc2ccc([N+](=O)[O-])cc2)C(O)(c2ccc(Br)cc2)C1 (configuration not stated),-0.206
10,Cc1ccc(Nc2nc3ccccc3s2)cc1,0.0689
11,O=C(CSc1nc2cc(Cl)ccc2s1)NCc1ccc2c(c1)OCO2,-0.0385
12,Cc1ccc(NC(=O)c2cc(-c3ccccc3)nn2-c2ccccc2)c(Br)c1,0.496
13,CCOC(=O)c1c(NC(=O)C2=C(C)NC(=S)NC2c2ccc(F)cc2F)sc(C)c1C (configuration not stated),0.556
14,O=C(/C=C/c1ccc2c(c1)OCCCO2)c1ccc2ccccc2c1O,0.573
15,Cc1ccc(C(=O)CCC(=O)Nc2cccnc2)cc1C,-0.25
16,O=C(Cn1nnc(-c2ccccc2F)n1)Nc1ccc2c(c1)OCO2,2.41
17,CCN(c1ccc(NC(=O)COC(=O)CCC(=O)c2ccc(F)cc2)cc1)C(C)C,-0.471
18,O=C(CSc1ncnc2c1cnn2-c1ccc(F)cc1)NCc1ccc2c(c1)OCO2,0.54
19,Cc1cc(N2CCC(C)CC2)n2nc(C)c(-c3ccccc3)c2n1,-0.28
20,CCS(=O)(=O)c1nc2ccccc2n1CC(=O)N1CCCCC1,0.849
21,COc1cc(NC(=O)C2CCCCC2)c2ncccc2c1,-0.248
22,O=C(Nc1ccc(Oc2ccc3ccccc3c2)cc1)c1ccco1,0.388
23,CCc1cccc(CC)c1NC(=O)COC(=O)CCc1cc(OC)c(OC)c(OC)c1,-0.0755

row,SMILES,z-score
1,Cc1csc(NC(=O)C2CCCC2)n1,0.0786
2,CC1(C)Cc2nc(NCCN3CCOCC3)c(C#N)cc2CO1,7.19 (active)
3,CN(c1ccc([N+](=O)[O-])cc1C(=O)Nc1ccccc1)C1CCCCC1,-0.377
4,COC(=O)c1ccc(NS(=O)(=O)c2ccc(OC)cc2)cc1,0.37
5,O=C(Cc1ccccc1)N/N=C/c1ccc([N+](=O)[O-])s1,0.543
6,CN1CCN(C(=O)c2sc(=S)n(-c3ccccc3)c2N)CC1,11.1 (active)
7,CCOc1nc(Nc2ccc(OC)cc2)nc(OCC)n1,-1.62
8,c1ccc(-c2nc(CSc3n[nH]c(-c4cccs4)n3)cs2)cc1,0.259
9,Cc1cccc(NC(=S)c2nc3ccccc3s2)c1,0.84
10,CCCn1c(-c2ccc(F)cc2)cnc1SCC(=O)O,-0.678
11,O=C(NN=C(Cc1ccccc1)Cc1ccccc1)c1ccc(F)cc1,4.71 (active)
12,CNc1ccc(Br)cc(C(=O)/C=C/c2cccc(OC)c2)c1=O,-0.351
13,O=C(c1ccc(Cl)cc1)C1CCN(C(=O)C2CC2)CC1,0.108
14,CCOC(=O)Cn1c(=N)n(Cc2ccccc2F)c2ccccc21,3.72 (active)
15,COc1cccc(N2CCN(CC(=O)C34CC5CC(CC(C5)C3)C4)CC2)c1,0.0526
16,Cc1ccc(CSc2nc3ccncc3[nH]2)cc1,2.46
17,Cn1c2ccccc2c2c(C(=O)N3CCN(C(=O)c4ccco4)CC3)cn(C3CCCCC3)c(=O)c21,-0.126
18,CCOC(=O)C1=C(C)NC(=O)NC1c1ccc(C)o1 (configuration not stated),0.0551
19,CCCc1cc(=O)n2[nH]c(C)cc2n1,-0.851
20,COC(=O)C1=C(C)N(Cc2ccc(OC)cc2)C(=O)C1,-0.151
21,COC(=O)NNC(=O)c1ccc(Cl)cc1Cl,-0.27
22,CCC1(C)Cc2c(sc3c2c(=O)n(C)c2nnc(SCc4ccccc4)n32)CO1 (configuration not stated),-0.196
23,O=C(c1cccn(Cc2cccc(Cl)c2)c1=O)N1CCOCC1,0.0735

row,SMILES,z-score
1,O=c1c2c(-c3cccs3)csc2ncn1-c1ccccc1,-0.0624
2,CCC1CCCCN1C(=S)Nc1ccc(C(C)=O)cc1 (configuration not stated),-0.196
3,Oc1csc(Cc2nc(-c3ccc4ccccc4c3)cs2)n1,-0.78
4,Cc1nc(NC(C)C(=O)O)c2nc(C)oc2n1 (configuration not stated),-0.0905
5,CCCCC1CC(CSC(=N)N)OC1=O (configuration not stated),0.732
6,FC(F)(F)c1cccc(-c2nnc3ccc(C(F)(F)F)cn23)c1,0.312
7,Cc1cc(C)nc(/N=C(\N)Nc2ccc([N+](=O)[O-])cc2)n1,-0.477
8,Cc1ccc(/C=N/n2c(-c3cccs3)n[nH]c2=S)cc1,10 (active)
9,CC(=C1C(=O)c2ccccc2C1=O)N1CCN(Cc2ccccc2)CC1,-0.06
10,O=C(CSc1cccc2cccnc12)OCC(=O)c1ccccc1,0.45
11,Cc1cc(NC(=S)NC(=O)c2ccccc2)ccc1-c1cc2ccccc2oc1=O,-0.165
12,CCOC(=O)C1=C(O)/C(=C\c2cccc(OC)c2)N=C1C,-0.194
13,CCC(CC)C(=O)Nc1cc(OC)c(OC)cc1C(=O)O,-0.741
14,CCOC(=O)C1C(=O)CC(C)(O)C(C(=O)OCC)C1c1ccc(N(CC)CC)cc1 (configuration not stated),-0.205
15,COc1ccccc1CNCc1cccs1,0.411
16,C=C(C)[C@H]1CC=C(C)/C(=N/NC(=O)CNc2ccccc2OC)C1,0.284
17,Cc1ccccc1NS(=O)(=O)c1ccc(OCCNS(C)(=O)=O)cc1,-0.0428
18,CN1CC2=Cc3ccccc3OC23Oc2ccccc2C=C3C1,2.01
19,CCN(CC)S(=O)(=O)c1csc(C(=O)NCc2ccccc2)c1,2.45
20,Cc1ccc(Cl)c(OCC(=O)Nc2sc(C)c(C)c2C#N)c1,0.877
21,CCn1cc(C2=NC(C)(C)CO2)c2ccccc21,-0.521
22,Cc1ccc(/C=N/n2c(COc3ccccc3)n[nH]c2=S)s1,3.29 (active)
23,Cc1ccc(C(=O)OCC(=O)Nc2sc3c(c2C#N)CCCC3)cc1NC(=O)c1ccco1,2.03

row,SMILES,z-score
1,CCCCn1c(SCC(=O)Nc2cc(C)on2)nc2ccccc2c1=O,-1.45
2,CCC(C)(C)C1CCC(=NNC(=O)c2ccoc2C)CC1 (configuration not stated),-0.259
3,Clc1cccc(Cl)c1CSc1nnc2ccccn12,0.157
4,CCCOC(=O)c1ccc(NC(=O)c2ccc(Br)o2)cc1,-0.692
5,Cc1cccc(-c2cc3nc4c(c(N5CCC6(CC5)OCCO6)n3n2)CCCC4)c1,0.391
6,COc1ccccc1NC(=O)NCc1ccc2c(c1)OCO2,0.532
7,O=C(c1ccc(CS(=O)(=O)c2ccc(Br)cc2)o1)N1CCN(c2ccccn2)CC1,-0.169
8,O=C1C(Cl)=C(NCCCO)C(=O)c2ccccc21,-0.185
9,CCn1cc(C(=O)Nc2nnc(C)s2)c(=O)c2cc(F)c(N3CCN(C(=O)c4ccco4)CC3)cc21,-0.178
10,CCN(CC)CCCNC(=O)c1cc(-c2ccc(Cl)c(Cl)c2)on1,5.37 (active)
11,Cc1ccc(-n2c(-c3ccccc3)n[nH]c2=S)cc1,0.357
12,O=C(c1cncc(Br)c1)N1CCCc2ccccc21,0.0197
13,O=C(NC(=S)N(CCc1ccccc1)CCc1ccccc1)c1ccco1,-1.87
14,Cc1ccc(-n2c(SCC(=O)N3CC(=O)Nc4ccccc43)nc3ccccc3c2=O)cc1C,-0.183
15,COc1cc(NC(=O)c2ccco2)ccc1NC(=O)C(C)C,0.332
16,CCOc1cc(C2NN=C(c3ccccc3)S2)ccc1OCc1ccc(F)cc1 (configuration not stated),0.745
17,Cc1c(NC(=O)CCC2CCCCC2)c(=O)n(-c2ccccc2)n1C,2.9
18,O=c1c2c(nc3c(-c4ccc(Cl)cc4)c[nH]n13)CCCC2,12 (active)
19,CCCCCCOC(=O)C(C#N)c1nc2ccccc2nc1N1CCCCC1 (configuration not stated),-0.00593
20,CCC(c1nnc(SCC(=O)Nc2ccc(Cl)cc2C(F)(F)F)n1C1CCCCC1)N(C)C (configuration not stated),-0.456
